# In PubChem BioAssay AID504882 (Broad Institute, 2011):
# Among all 1,200 compounds or so, about 290 (24%) were called active. About 9% were inconclusive and are not listed. A selection follows. Results with a measured potency or affinity are listed apart. Values without a mark were called inactive. How the calls were made is not given here.
# Test: LCL viability reduction – cell-based, plate reader, cherry-picks, set 2, cytotoxicity control, dose response (AID 504882);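 further: 0% = neutral control wells and -100% = positive control wells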
# Details: EBV lymphoblastoid cells (LCL) viability; series mostly up to 19.5 µM; activity change, negative = cytotoxicity: at the top concentration
Compound,"activity change, negative = cytotoxicity",outcome
O=C(O)c1cccc(Nc2ccnc(Nc3cccc(C(=O)O)c3)n2)c1,-4.18%,–
COc1ccc(Nc2oc(COc3ccccc3OC)nc2C#N)cc1,-4.94%,–
Cc1ccc(/C=C/C(=O)C2C(=O)c3ccccc3C2=O)cc1,-8.6%,–
COc1ccc(-c2nc(CS(=O)CC(=O)NCc3ccc(Cl)cc3)c(C)o2)cc1 (centres undefined),12.2%,–
O=C(NCc1ccccc1)c1cccc(COc2ccc3c(c2)CCC3)c1,-3.91%,–
CC(C)Oc1ccc(C2CC(=O)NC2=O)cc1 (centres undefined),11.7%,–
CCCCCc1ccc(-c2ccc(/C=C/C(=O)O)cc2)nc1,5.56%,–
C(=N\Nc1ccc2ccccc2n1)/c1ccc2c(c1)OCO2,-6.72%,–
O=C(NCCOc1ccccc1)c1ccc2c(c1)OCO2,1.1%,–
COc1ccc(/C=C2\SC(=O)N(CCCC(=O)Nc3ccc(C(=O)O)cc3)C2=O)cc1,1.88%,–
Cc1cc(NC(=O)c2ccc(C)s2)n(-c2nc3ccccc3[nH]2)n1,0.681%,–
N=c1c(-c2nc3ccccc3[nH]2)cc(C(=O)c2cccs2)nn1-c1ccccc1,24.6% [at 6.8 µM],–
CSc1ccccc1C(=O)N1CCC2(CC1)CC(=O)c1ccccc1O2,-4.19%,–
CS(=O)(=O)Nc1ccc(C2=NN(S(C)(=O)=O)C(c3ccccc3)C2)cc1 (centres undefined),14.9%,–
Cc1cccc(NC(=O)Nc2c(C)n(C)n(-c3ccccc3)c2=O)c1C,16.7%,–
CCc1ccccc1NC(=O)COC(=O)c1c(C)nsc1NC,-0.023%,–
CCc1ccc(/C=C2\SC(=S)N(CCCC(=O)Nc3ccccn3)C2=O)cc1,22.6%,–
CCN1CCN(Cc2ccc(NC(=O)c3ccc(C)c(NC(=O)c4nccn4C)c3)cc2C(F)(F)F)CC1,17.8%,–
CCN1CCN(Cc2ccc(NC(=O)c3ccc(C)c(NC(=O)c4ccno4)c3)cc2C(F)(F)F)CC1,–,inactive
COC(=O)C(NS(=O)(=O)c1ccc(N2CCCC2=O)cc1)c1ccccc1 (centres undefined),5.59%,–
CC(=NNC(=S)N1CCCCCC1)c1cccc2cccnc12,-11.8%,–
O=C(CSc1nnc(-c2cccc(S(=O)(=O)N3CCOCC3)c2)n1C1CCCCCC1)NCc1ccccc1,18.8%,–
N#CC(C#N)c1ccnc2ccccc12,-9.1%,–
CC(CCc1ccco1)N(C)S(=O)(=O)c1csc(C(N)=O)c1 (centres undefined),21.2%,–
CC1CCCN(C(=O)COC(=O)c2n[nH]c3ccccc23)C1 (centres undefined),12.2%,–
CCN(C(=O)c1cccc(NC(=O)c2ccccc2)c1)C1CCCCC1,3.55%,–

Compound,"activity change, negative = cytotoxicity",outcome
Brc1cccc(CSc2nnc(-c3ccncc3)o2)c1,14.1%,–
O=c1oc2ccccc2c(O)c1/C=N/c1ccccn1,6.3%,–
CCc1nn2cc(-c3ccccc3)nc2s1,-9.32%,–
O=C(NCC1CCOCC1)c1ccc(OC2CCN(Cc3ccccn3)CC2)cc1,14.2%,–
Cc1ccc(C(=O)Nc2cccc(C(F)(F)F)c2)cc1NC(=O)c1ccno1,–,inactive
COc1cnc(-c2ccccn2)nc1Sc1ccccc1Cl,-10.1%,–
CCOc1ccc(NC(=O)CCc2nnc3ccc(N4CCC5(CC4)OCCO5)nn23)cc1,19.6%,–
C[C@H](CO)N1C[C@H](C)[C@@H](CN(C)C(=O)NC2CCCCC2)Oc2c(NS(=O)(=O)c3cn(C)cn3)cccc2C1=O,20.8%,–
CC1=CC(=NOC(=O)/C=C/c2ccccc2)C=C(C)C1=O,5.42%,–
CCc1ccccc1N(CC(=O)NCc1ccco1)C(=O)c1snc(C(N)=O)c1N,17.4%,–
Cc1ccc(C(=O)Nc2cccc(C(=O)N/N=C/c3ccccc3F)c2)cc1,20.6%,–
Oc1cccc(/C=N/NC(=S)NCCN2CCOCC2)c1O,-3.47%,–
Cc1ccc(S(=O)(=O)N2c3ccccc3-c3c(ssc3=S)C2(C)C)cc1,-5.56%,–
Cc1ccc(S(=O)(=O)N2CCN(C(=O)COC(=O)COc3ccc(Cl)cc3)CC2)c(C)c1,14.5%,–
O=C(Nc1nnc(N2CCCCCC2)s1)c1cc(-c2ccc(Br)cc2)on1,19.4%,–
O=C(c1ccc(COc2ccccc2Cl)o1)N1CCCC1,16.5%,–
Oc1c(N=NC(=S)Nc2ccccc2F)c2ccccc2n1Cc1ccc(F)cc1,-11.9%,–
COc1ccc(NC(=O)C2CCCN(S(=O)(=O)c3cccc4nonc34)C2)c(OC)c1 (centres undefined),5.94%,–
CC1=C(CC(=O)O)c2cc(F)ccc2C1=Cc1ccc(S(C)(=O)=O)cc1,17.6%,–
Cc1cc(NCCCn2ccnc2)n2ncc(-c3ccccc3)c2n1,21.1%,–
CSc1nc(C)nc2c1c(=O)n(C)c(=O)n2C,12.2%,–
Cc1ccc(S(=O)(=O)N2CCCCC2)cc1NC(=O)CNc1ccccc1N1CCCC1=O,6.06%,–
COc1ccc(Nc2oc(COc3ccc(Cl)cc3)nc2C#N)cc1,15.1%,–
COCC(=O)N1CCC(Oc2ccc(C(=O)N3C[C@H]4CC[C@H]3C4)cc2)CC1,0.176%,–
O=C(CCS(=O)(=O)c1ccccc1)Nc1nccs1,18.3%,–
COc1ccc(OC)c(NC(=O)COc2coc(CN3CCc4ccccc43)cc2=O)c1,24.7%,–

Compound,"activity change, negative = cytotoxicity",outcome
O=C(OCc1nc2ccccc2s1)[C@@H]1CCCN1S(=O)(=O)c1ccccc1F,14.9%,–
Cn1cccc1/C=C1\CC(C(C)(C)C)C/C(=C\c2cccn2C)C1=O (centres undefined),13.2%,–
COc1ccccc1-n1c(-c2ccccc2)n[nH]c1=S,25.3%,–
CC(=O)c1ccc(-n2nnnc2SCC(=O)N2CCc3ccccc3C2)cc1,15.6%,–
CCN(Cc1ccncc1)C(=O)CCc1ccccc1,11.8%,–
Cn1cccc1-c1cc(C(=O)N2CCc3c([nH]c4ccccc34)C2c2ccccn2)[nH]n1 (centres undefined),2.26%,–
Cc1ccc(CCNC(=O)Cc2ccc(NC3=NC4CS(=O)(=O)CC4S3)cc2)cc1 (centres undefined),9.45%,–
Cn1c(=O)c2ncn(CC(=O)O)c2n(C)c1=O,11.2%,–
CCOc1cc(C(=O)OC(C)C(=O)Nc2ncc(Cl)cc2Cl)ccc1OCC(=O)N1CCOCC1 (centres undefined),4.56%,–
CC(=O)N1c2ccc(S(=O)(=O)N3CCC(C(=O)N4CCN(c5ccc(Cl)cc5)CC4)CC3)cc2CC1C (centres undefined),-24%,–
O=C1c2cccc3c(O)ccc(c23)C(=O)N1c1ccc(Cl)cc1,0.514%,–
C/C(=N\NS(=O)(=O)c1ccc([N+](=O)[O-])cc1)c1cccs1,28.4%,–
COc1cccc(/C=N/Nc2ncnc(N)c2[N+](=O)[O-])c1OC,9.87%,–
COc1cccc(C(=O)O/N=C(\N)c2ccccn2)c1OC,9.45%,–
COc1cccc(-c2nc(NCc3ccccc3)c3ccccc3n2)c1O,15.7%,–
O=C(O)c1ccc(-n2cncn2)c([N+](=O)[O-])c1,19.4%,–
O=c1c([N+](=O)[O-])cn(Cc2ccccc2)c(=O)n1Cc1ccccc1,6.12%,–
COc1cc(C(c2sc3nc(C)nn3c2O)N2CCc3ccccc3C2)cc(OC)c1OC (centres undefined),8.92%,–
COc1cccc(C2Nc3ccc4ccccc4c3C3=C2C(=O)CC(C)(C)C3)c1OCC(=O)O (centres undefined),-1.52%,–
Cc1c(C=O)c2ccccn2c1C(=O)c1ccccc1Cl,-5.78%,–
Clc1ccc(-c2nnc(NC3=NCCCCC3)o2)cc1,-2.05%,–
C[C@@H](OC(=O)c1[nH]cnc1C(=O)N1CCc2ccccc2C1)c1ccccc1,9.91%,–
COc1ccc(CCNC(=O)CSC(=O)c2ccccc2)cc1OC,3.45%,–
O=C(O)c1cn2c3c(ccc(Cl)c3c1=O)OCC2,5.81%,–
CCCCN1C2CCCC1CC(NC(=O)C1CCCCC1)C2 (centres undefined),9.23%,–
O=C(NCc1ccco1)C1CC(=O)N(c2cccc(Cl)c2)C1 (centres undefined),19.1%,–

Compound,"activity change, negative = cytotoxicity",outcome
O=C(COC(=O)c1ccc(S(=O)(=O)NCc2ccco2)cc1)Nc1ccc(Cl)cn1,11.9%,–
COc1ccc(-n2cc(C(=O)c3ccccc3O)cn2)cc1,-10.2%,–
CCc1ccc(/C=C2\SC(=S)N(CCCC(=O)NC3=NCCS3)C2=O)cc1,8%,–
COc1cccc(C(=O)N2CCN(c3nc4cc(C)cc(C)c4cc3C#N)CC2)c1,-2.74%,–
CCCSc1ccc([C@@H]2[C@H]3C(=O)N(C)C(=O)[C@H]3[C@]3(C(=O)OC)CCCN23)cc1OC,9.73%,–
CCCn1c(C)cc(C(=O)CN2C(=O)c3ccccc3S2(=O)=O)c1C,19.8%,–
CCSc1nnc(NC(=O)CSc2nnc(-c3c[nH]c4ccccc34)n2CC)s1,-3.04%,–
CC(=O)c1ccccc1OCC(=O)Nc1cccc(S(=O)(=O)N2CCCC2)c1,10.1%,–
O=C(CCCN1C(=O)[C@H]2CC=CC[C@H]2C1=O)NCc1nc(-c2ccc(Cl)cc2)no1,-0.639%,–
Cc1cccc(-n2c(O)c(C=Nc3c(C)n(C)n(-c4ccccc4)c3=O)c3ccccc3c2=O)n1,20.4%,–
COC(=O)C1=C(C)N(c2cc(C)cc(C)c2)/C(=C/c2ccc(O)cc2)C1=O,9.32%,–
COc1cc(N)c(Cl)cc1C(=O)NC1CCN(Cc2ccccc2)CC1,4.22%,–
Cc1cccc(Nc2nc(Cl)ncc2F)c1C,9.2%,–
Cc1ccccc1C(=O)N1CCN(c2ccc(NC(=O)c3cccs3)cc2)CC1,24.5%,–
COc1cc(OC)cc(C(=O)N[C@H](C(=O)OCC(=O)c2ccc(C)c([N+](=O)[O-])c2)C(C)C)c1,10.3%,–
CCOC(=O)Oc1c(OC)cc(C(=O)O[C@@H]2C[C@@H]3CN4CCc5c([nH]c6cc(OC)ccc56)[C@H]4C[C@@H]3[C@H](C(=O)OC)[C@H]2OC)cc1OC,-11%,–
CCOC(=O)c1cc(-c2ccccc2)n(CC(=O)Nc2cccc(OC)c2)c1C,-15.8%,–
CCOC(=O)c1nc(NCc2ccccc2F)c2ccccc2n1,17.3%,–
COCCn1c(C)cc(C(=O)COc2ccc(C)nc2[N+](=O)[O-])c1C,34.1%,–
COC(=O)c1[nH]c2ccc(C)cc2c1NC(=O)NC1CCCCC1,4.16%,–
CN(CC(=O)Nc1cccnc1)S(=O)(=O)c1ccc(Br)cc1,20%,–
COc1cc(C2CC(=O)N3CN(Cc4ccccc4)CSC3=C2C#N)ccc1OCc1ccccc1 (centres undefined),21.9%,–
COc1ccccc1OCc1ccc(C(=O)c2ccccc2)cc1,0.895%,–
O=C(O)C1CC(=O)N(c2ccc(Br)cc2)C1 (centres undefined),6.93%,–
CNS(=O)(=O)c1cccc(C(=O)OCC(=O)c2ccc3c(c2)OCCO3)c1,5.62%,–
COc1ccc(OC)c2[nH]c(=O)c(CCNC(=O)c3ccc(S(=O)(=O)N(C)C)cc3)cc12,1.5%,–
